{"source": "PubChem BioAssay AID1053144", "about": "(Broad Institute, 2014)", "note": "Screen size: about 3,400 compounds; about 160 (4.7%) were called active. These entries were drawn from the full list. Results with a measured potency or affinity are listed apart. Unmarked numbers belong to inactive results.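 Rule for the calls: active = fitted curve reaches 30% activation at a concentration no higher than the top valid tested dose, luminescence rising; inconclusive = no clear call, values can overlap the other calls; inactive = signal moving opposite to the expected increase, plus the rest.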", "data": [{"assay": "TCF/LEF reporter activation in neural progenitors – cell-based, iPS-derived NPC, luciferase, Wnt3a, cherry-pick, dose response (AID 1053144);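 note: Wnt3a stimulus is conditioned medium from Wnt3a-transfected mouse L cells at 5% in well; 0% = neutral control wells and 100% = CHIR-99021 positive control wells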", "details": "Wnt3a EC25, 24 h; series mostly up to 26 µM; activation: at the top concentration", "units": {"activation": "%"}, "values": [{"smiles": "CCOC(=O)c1sc2nc(-c3cccnc3)ccc2c1N", "activation": 14.6}, {"smiles": "CC(C)c1[nH]nc2c1C(C1C=CCCC1)C(C#N)=C(N)O2", "note": "(centres undefined)", "activation": 9.36}, {"smiles": "COc1ccc2cc(CCNC(=O)c3ccco3)c(=O)[nH]c2c1", "activation": 17.9}, {"smiles": "CCCNC(=O)c1oc2ccc3c(c2c1C)C(=O)CC(C)(C)O3", "activation": 10.9}, {"smiles": "CCCNC(=O)c1cc(-c2ccc3c(c2)OCO3)on1", "activation": 7.07}, {"smiles": "Cc1cccn2cc(-c3ccc(F)cc3)nc12", "activation": 20}, {"smiles": "c1ccc(-c2ccc3ccccc3n2)cc1", "activation": 15}, {"smiles": "COc1cc2ccc(-c3ccc4ccccc4n3)cc2cc1OC", "activation": 12.8}, {"smiles": "Cc1occc1C(=O)NNC(=O)c1ccccc1F", "activation": 3.75}, {"smiles": "CCCCNc1c(-c2ccc(-c3cccc(Cl)c3)cc2)nc2ccccn12", "activation": -4.29}, {"smiles": "COc1ccc(C)cc1NC(=O)CSc1nnnn1Cc1ccccc1", "activation": 2.28}, {"smiles": "COCCNC(=O)c1cc2sc3ccccc3c2s1", "activation": 8.53}, {"smiles": "COC(=O)c1cc2c(s1)-c1ccc(OC)cc1CC2", "activation": 10}, {"smiles": "CCC1CCC(NC(=O)Nc2cccc(OC)c2)CC1", "note": "(centres undefined)", "activation": 7.93}, {"smiles": "Cc1cc2ncc(-c3ccccc3)nc2cc1C", "activation": 4.06}, {"smiles": "Oc1ccc(-c2cnc3ccccc3n2)cc1", "activation": 9.09}, {"smiles": "CCC(=O)n1nc(-c2ccc(Cl)cc2)nc1SC", "activation": 8.35}, {"smiles": "CCCCC12CN3CCN(CC(C3)/C1=N\\NC(=O)c1ccccc1N)C2", "activation": 1.36}, {"smiles": "CN(C)c1cccc(-c2csc(N3CCC(C(N)=O)CC3)n2)c1", "activation": 10.6}, {"smiles": "Cn1cccc1C(=O)OCC(=O)c1ccc(Br)s1", "activation": 11.6}, {"smiles": "Cc1ccc(C(=O)COC(=O)c2cccc(O)c2)s1", "activation": 4.71}, {"smiles": "CCOc1ccc(N2C(=O)CC(SCCN)C2=O)cc1", "note": "(centres undefined)", "activation": 5.05}, {"smiles": "O=C(Nc1ccccc1)C1=C[C@@H](C2CC2)C[C@@H](OCc2ccc(CO)cc2)O1", "activation": 6.41}, {"smiles": "O=C1/C(=C/c2ccc(O)cc2)COc2ccccc21", "activation": -0.294}, {"smiles": "O=C1c2ccccc2C(=O)C1c1ccnc2ccccc12", "activation": 3.26}, {"smiles": "O=C(Nc1nccs1)c1c(O)c2c([nH]c1=O)CCCC2", "activation": 10.9}, {"smiles": "Cc1ccc2cc(NC(=O)c3ccccc3)ccc2n1", "activation": 4.37}, {"smiles": "O=C(Nc1ccc2ccccc2c1)c1cccc(F)c1", "activation": 13.7}, {"smiles": "COc1cccc(-c2nc(-c3ccccn3)no2)c1OC", "activation": 8.51}, {"smiles": "CN(C(=O)c1cc2c(=O)n3ccccc3nc2n1C)C1CCCCC1", "activation": 15.1}, {"smiles": "Brc1ccc(-c2noc(-c3ccccc3)n2)o1", "activation": 4.42}, {"smiles": "Brc1ccc(-c2nc(-c3ccccc3)no2)o1", "activation": 6.82}, {"smiles": "O=C(c1ccc(-c2ccccc2Cl)o1)N1CCCCCCC1", "activation": 7.93}, {"smiles": "O=C(c1ccc(-c2cccc(Cl)c2Cl)o1)N1CCOCC1", "activation": 12.7}, {"smiles": "CC(C)(C)c1ccc(OCc2ccc(C(=O)NCc3cccnc3)o2)cc1", "activation": 5.47}, {"smiles": "O=c1ncn(-c2cccc(Cl)c2)c2ccccc12", "activation": 1.23}, {"smiles": "O=C(Nc1nccs1)c1ccc(N2CCOCC2)c([N+](=O)[O-])c1", "activation": 14.1}, {"smiles": "Cc1occc1C(=O)N/N=C/C(Br)=C\\c1ccccc1", "activation": 13.2}, {"smiles": "O=C(N/N=C/c1cccc(OCc2ccccc2)c1)c1cccs1", "activation": 4.1}, {"smiles": "COc1ccc(CN2C(=O)C(C)S/C2=N/N=C/c2ccco2)cc1", "note": "(centres undefined)", "activation": 10.9}, {"smiles": "CCCc1cc(C(=O)NC2CCCCC2)no1", "activation": 18.1}, {"smiles": "CC(=O)Nc1nc2cc3c(cc2s1)OCCO3", "activation": 9.37}, {"smiles": "O=C(Nc1nc2cc3c(cc2s1)OCCO3)c1cccs1", "activation": 0.063}, {"smiles": "Cc1c(C(=O)Nc2ccc(Br)cc2)cnn1C", "activation": 17.6}, {"smiles": "Nc1nc(N)nc(-c2cccc(Br)c2)n1", "activation": 12.6}, {"smiles": "Cc1ccc(F)c(CNC(=O)C2(C)CCCN2C(=O)C(C)C)c1F", "note": "(centres undefined)", "activation": 0.12}, {"smiles": "O=C(Nc1cccc(-c2ccc(N3CCOCC3)nn2)c1)c1ccc([N+](=O)[O-])cc1", "activation": 2.05}, {"smiles": "Cc1ccc(C(=O)Nc2cccc(-c3ccc(N4CCOCC4)nn3)c2)cc1", "activation": 18.9}, {"smiles": "N/C(=N\\OC(=O)c1ccc(Cl)cc1Cl)c1cccnc1", "activation": 13.3}, {"smiles": "CN(C)Cc1c(C(=O)Nc2ccccc2)[nH]c2ccccc12", "activation": 4.65}, {"smiles": "COc1ccc(C(=O)Nc2cccc(C)c2)cc1", "activation": 5.38}, {"smiles": "CC1CCN(C(=O)CNC(=O)c2ccc(Br)o2)CC1", "activation": 7.27}, {"smiles": "COc1cccc(/C=C/c2ccccn2)c1O", "activation": 5.08}, {"smiles": "O=C(c1cnn(-c2cccc(F)c2)c1)c1ccccc1O", "activation": 8.87}, {"smiles": "COc1ccccc1NC(=O)COc1ccccc1C(=O)c1cnn(-c2ccccc2)c1", "activation": 10.1}, {"smiles": "CC(O)C(NS(=O)(=O)c1ccc(Cl)cc1)C(=O)OCCOc1ccc(F)cc1", "note": "(centres undefined)", "activation": 5.32}, {"smiles": "Cc1cnc(NC(=O)c2sc(Nc3ccccc3)nc2N)o1", "activation": 11.6}, {"smiles": "CC(C)NC(=O)N(C)C[C@H]1Oc2ccc(NC(=O)Nc3ccccc3)cc2C(=O)N([C@H](C)CO)C[C@@H]1C", "activation": 0.462}, {"smiles": "COc1cccc(CSc2nc3ccccc3[nH]2)c1", "activation": 13.8}, {"smiles": "COc1cc2sc3cc(NCc4ccc(C)o4)ccc3c(=O)c2cc1OC", "activation": 19.1}, {"smiles": "COc1ccc(Nc2n[nH]c(C)c2[N+](=O)[O-])cc1", "activation": 20.8}, {"smiles": "CCOC(=O)C1=C(Nc2ccc(OC)cc2)OCC1=O", "activation": 1.38}, {"smiles": "CCOc1ccc(C(=O)N(CC(=O)Nc2cccc(C)c2C)CC2CCCO2)cc1OC", "note": "(centres undefined)", "activation": 5.22}, {"smiles": "COc1ccc(-c2nnc(-c3cccnc3)o2)cc1", "activation": 8.52}, {"smiles": "COc1ccc(S(=O)(=O)N2CCOCC2)cc1NC(=O)c1ccc2c(c1)OCCO2", "activation": -0.697}, {"smiles": "C#CCOC(=O)CCCC(=O)Nc1ccccc1OC", "activation": 0.6}, {"smiles": "C=CCn1c(C)nc2c(sc3nc4c(cc32)COC(C)(C)C4)c1=O", "activation": 5}, {"smiles": "CCOc1ccc(/C=N/NC(=O)Cn2ccnc2C)cc1", "activation": 4.18}, {"smiles": "COc1cc(/C=N/Nc2ccc(C(F)(F)F)cn2)ccc1O", "activation": 6.34}, {"smiles": "O=C1NC(c2ccccc2Cl)=N/C1=C/c1ccco1", "activation": 12.1}, {"smiles": "c1ccc(-c2cn(CC3CCCCC3)nn2)cc1", "activation": 8.6}, {"smiles": "COc1cc(C#Cc2ccc3cc(CCO)oc(=O)c3c2)cc(OC)c1", "activation": 6.07}, {"smiles": "O=c1oc(CCCO)cc2ccc(C#Cc3ccsc3)cc12", "activation": 12.6}, {"smiles": "CCOC(=O)C1(Cc2cccc(OC)c2)CCCN(C(=O)c2ccccc2C)C1", "note": "(centres undefined)", "activation": 7.41}, {"smiles": "Brc1ccsc1/C=N/Nc1ccccc1", "activation": 8.68}, {"smiles": "Cc1cccc(C(=O)c2c(N)sc3c2CCCC3)c1", "activation": -0.504}, {"smiles": "CC(=O)Nc1ccc(NC(=O)CN(c2ccccc2Cl)S(C)(=O)=O)cc1", "activation": -0.381}, {"smiles": "CC(C)OC(=O)c1ccc2nc3ccccc3nc2c1", "activation": 15.3}, {"smiles": "O=C(c1ccccc1)c1ccc(-c2ccc(O)cc2)cc1", "activation": 6.03}, {"smiles": "Cc1nc(C)c(-c2csc(Nc3cccc(O)c3)n2)s1", "activation": 16.3}, {"smiles": "O=C(Nc1nc2ccccc2[nH]1)c1cccc(Cl)c1", "activation": 15.9}, {"smiles": "COc1cccc(NC(=O)c2cccc(Cl)c2)c1", "activation": 11.1}, {"smiles": "O=C(CSc1nncs1)NCCCc1ccccc1", "activation": 1.9}, {"smiles": "Cc1nc(-c2ccc(NC(=O)c3ccccc3Br)cc2)cs1", "activation": 12.2}, {"smiles": "CC1=CC(=C2C(=O)c3ccccc3C2=O)C=C(C)N1Cc1ccco1", "activation": 17}, {"smiles": "CCCC(=O)Nc1sc(C(=O)Nc2cccc(N)c2)c(C)c1C(=O)OC", "activation": 20.3}, {"smiles": "COC(=O)c1c(NC(C)=O)sc(C(=O)Nc2ccccc2F)c1C", "activation": 10.7}, {"smiles": "CCCc1nc2oc3c(NCC(C)O)ncnc3c2c2c1CCCC2", "note": "(centres undefined)", "activation": 0.142}, {"smiles": "Cc1ccsc1C(=O)OCC(=O)N(C)C1CCCCC1", "activation": 2.94}, {"smiles": "Cc1ccsc1C(=O)OCC(=O)c1ccc[nH]1", "activation": 14.9}, {"smiles": "Cc1ccnc(NC(=O)C2COc3ccccc3O2)c1", "note": "(centres undefined)", "activation": 10.1}, {"smiles": "CC(=Nc1ccccc1O)c1sc2ccccc2c1O", "activation": 0.949}, {"smiles": "CC(=Nc1ccc(C)cc1)c1sc2ccccc2c1O", "activation": 3.95}, {"smiles": "CCCC(=O)Nc1ccc(C#Cc2ccccc2)cc1", "activation": 10.2}, {"smiles": "O=C(NN1C(=O)C2C3c4ccccc4C(c4ccccc43)C2C1=O)C1CC1", "note": "(centres undefined)", "activation": -0.537}, {"smiles": "O=C(O)CC(CN1C(=O)c2ccccc2C1=O)c1ccccc1", "note": "(centres undefined)", "activation": 1.35}, {"smiles": "c1ccc(-c2noc(C3CCCCC3)n2)nc1", "activation": 7.21}, {"smiles": "Nc1ccc2c(c1)C(=O)c1ccccc1C2=O", "activation": 6.15}, {"smiles": "CCc1ccc(NC2=CC(=O)C(=O)c3ccccc32)cc1", "activation": -1.95}, {"smiles": "CC(C)NC(=O)c1cc(-c2ccc3c(c2)OCO3)on1", "activation": 7.65}, {"smiles": "Cc1ccc(S(=O)(=O)N2CCN(C(=O)Cn3c(=O)cnc4ccccc43)CC2)c(C)c1", "activation": 2.87}, {"smiles": "COc1ccccc1CN(C)C(=O)C1COc2ccccc2O1", "note": "(centres undefined)", "activation": 0.467}, {"smiles": "Cc1ccc(/C=C/C(=O)Nc2cc(C)on2)cc1", "activation": 13}, {"smiles": "CC(=O)Nc1ccc(C(=O)COC(=O)C2CC2)c(F)c1", "activation": 15.5}, {"smiles": "CCCC(=O)Nc1ccc(C(=O)COC(=O)C2CC2C)cc1", "note": "(centres undefined)", "activation": 10.2}, {"smiles": "Cc1ccc(OCC(=O)O/N=C(\\N)c2ccccn2)cc1C", "activation": 7.88}, {"smiles": "COc1ccc2nc(Nc3ccccc3OC)sc2c1", "activation": 8.99}, {"smiles": "Cc1cc(Cl)ccc1OCc1nnc(-c2ccccc2C)o1", "activation": 9.09}, {"smiles": "COc1ccccc1-c1nc(COc2ccc(Cl)cc2Cl)no1", "activation": 10.9}, {"smiles": "CCOc1ccc(NC2c3ccccc3C(=O)N2c2ccc(Cl)cn2)cc1", "note": "(centres undefined)", "activation": 1.49}, {"smiles": "O=C(CN1C(=O)CCC1=O)Nc1nc(-c2ccc3ccccc3c2)cs1", "activation": 6.17}, {"smiles": "CCN(CC)S(=O)(=O)c1ccc(O)c(NC(=O)COc2ccc(S(=O)(=O)N3CCOCC3)cc2)c1", "activation": 2.52}, {"smiles": "Cc1ccc(N/C=C2/Sc3ccccc3NC2=O)cc1", "activation": 0.79}, {"smiles": "O=C1NC(=Nc2ccccc2)S/C1=C/c1cccs1", "activation": 7.78}, {"smiles": "COC(=O)[C@@H](Cc1c[nH]c2ccccc12)NC(=O)c1ccc2c(c1)OCO2", "activation": 9.16}, {"smiles": "CCCCNC(=O)C1CC(c2cccc(F)c2)=NO1", "note": "(centres undefined)", "activation": 11.2}, {"smiles": "COc1ccc(CNC(=O)C(=O)NCC(c2ccco2)N2CCOCC2)cc1", "note": "(centres undefined)", "activation": 7.47}, {"smiles": "O=C(COc1ccc(Cl)cc1Br)NC(=O)NC1CCCC1", "activation": 14.6}, {"smiles": "Cc1ccc(C(=O)Nc2ccc3c(c2)OCO3)cc1Cl", "activation": 8.71}, {"smiles": "O=C(Nc1ccc(F)cc1F)c1cc2ccccc2oc1=O", "activation": 11.5}, {"smiles": "O=C(NCCc1c[nH]c2ccccc12)c1cc(Cl)c2c(c1)OCO2", "activation": 13.5}, {"smiles": "COc1ccc(/C(N)=N/OC(=O)C2CCCCC2)cc1", "activation": 9.93}, {"smiles": "Cc1cccnc1NC(=O)c1cc2ccccc2oc1=O", "activation": 7.56}, {"smiles": "Cc1ccc(NC(=O)c2sccc2C)cc1[N+](=O)[O-]", "activation": 11.7}]}]}
